PubChem BioAssay AID1822 (The Scripps Research Institute Molecular Screening Center, 2009)
“And” between values parts separate entries of the source, which are not always exact repeats. Equal entries are not always repeated. Screen size: about 290,000 compounds; about 3,500 (1.2%) were called active. The sample holds actives, similar compounds and a random draw of the others, so the mix is not that of the screen.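 How the source made its calls: active means inhibition above the campaign mean inhibition over all tested compounds plus 3 SD (cut at about 28% in these data); inactive means the rest.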

These compounds were tested on M18 aspartyl aminopeptidase (Plasmodium falciparum 3D7) (assay: inhibition of P. falciparum M18 aminopeptidase – biochemical, QFRET, recombinant enzyme, primary screen (AID 1822;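 further: 0% = plate median of test compound wells and 100% = 2 mM ZnCl2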)). Settings: recombinant PfM18AAP, H-Glu-NHMec fluorogenic cleavage; at 7.35 µM; hits give high values.

Structure (SMILES)	inhibition
Cc1ccc(OCC(=O)Nc2nnc(-c3ccco3)s2)cc1	-1.67% (inactive)
Cc1ccc(N(C(=O)CNC(=O)c2ccco2)C(C(=O)NC2CCCC2)c2ccncc2)cc1 (configuration not stated)	0.63% (inactive)
Cc1csc(NC(=O)Nc2ccccc2[N+](=O)[O-])n1	9.93% (inactive)
O=C(N/N=C/c1coc2ccccc2c1=O)c1cc2ccccc2o1	36.8% (active)
CC(C)c1nc2sc3c(c2c(=O)n1N)CC(C)(C)OC3	-0.21% (inactive)
CC(=O)c1c(C)n(-c2ccc(C)cc2)c2ccc(O)cc12	-3.09% (inactive)
CCN(CC)c1ccc(/C=N/NC(=O)c2cnccn2)c(O)c1	9.64% (inactive)
NC(=O)C1CCCN(CC(=O)N2CCN(c3ccccc3)CC2)C1 (configuration not stated)	0.08% (inactive)
NNc1nc2c(Cl)cccc2s1	28.1% (active)
CCOc1ccc(-n2c(O)c(/C=N/Nc3nnc(C)c(=O)[nH]3)c3ccccc3c2=O)cc1	34% (active)
CCOc1cc(/C=C2\SC(N3CCCC(C)C3)=NC2=O)ccc1O (configuration not stated)	9.44% (inactive)
CCn1c(CSCc2c(Cl)cccc2Cl)n[nH]c1=S	14.7% (inactive)
CC(C)(C)C(=O)NNC(=O)c1ccc(Oc2cc(Cl)cc(Cl)c2)o1	7.33% (inactive)
Cc1ccc(Nc2nnc(SCC(=O)c3cc4ccccc4o3)s2)cc1C	6.69% (inactive)
O=C(Cc1ccccc1)Nc1c(C(=O)N2CCCCCC2)cnn1-c1ccccc1	5.1% (inactive)
COc1ccc(Cc2nnc(N/N=C/c3ccccc3O)[nH]c2=O)cc1OC	54.3% (active)
CC(C)C1Cc2c(sc3c2c(=O)n(-c2ccccc2)c2nncn32)CO1 (configuration not stated)	9.11% (inactive)
O=C(Nc1ccccc1Cl)Nn1cnnc1	77.6% (active)
COc1cc(COCC(O)CN2CCN(Cc3ccc4c(c3)OCO4)CC2)cc(OC)c1OC (configuration not stated)	1.06% (inactive)
O=C1CCN(CCCc2ccccc2)CCN1CCO	10.1% (inactive)
Oc1ccccc1N1CCN(C(=S)NCc2ccccc2)CC1	9.57% (inactive)
O=c1[nH]n2c(=O)c3c([nH]c2c1N=Nc1ccccc1)CCC3	31.3% (active)
Cc1csc(=Nc2ccccc2)n1CCO	2.31% (inactive)

Structure (SMILES)	inhibition
CNC(=S)NNC(=O)c1ccc(N(C)C)cc1	37.4% (active)
CCOc1ccc(S(=O)(=O)N2CCN=C2Cc2ccccc2)cc1C	-0.06% (inactive)
O=C(Nc1ccccc1)/C(=C\c1ccco1)NC(=O)c1ccco1	8.12% (inactive)
CC(=O)c1ccc(-c2ccc(Cn3c(C)nc4cc(N)c(C)nc43)cc2)cc1	-5.95% (inactive)
Nn1cnnc1N/N=C/c1cc([N+](=O)[O-])c(Cl)cc1Cl	30% (active)
CCOc1ccc2nc(NC(=O)c3cc([N+](=O)[O-])ccc3N3CCOCC3)sc2c1	-2.3% (inactive)
COC(=O)c1ccc(NC(=O)CSc2nc(N)c(NC(=O)c3ccc(Br)o3)c(=O)[nH]2)cc1	0.86% (inactive)
O=C(CCc1ccccc1)Nc1ncc([N+](=O)[O-])s1	4.6% (inactive)
CCc1nn(CCCN2CCN(c3cccc(Cl)c3)CC2)c(=O)n1CCOc1ccccc1	8.14% (inactive) and 7.54% (inactive)
Cc1ccccc1CN1CCC(C(=O)Nc2ccc(Oc3cccnc3)cc2)CC1	0.98% (inactive)
O=C(CSc1nc2ccccc2[nH]1)Nc1nc(-c2ccccc2)c(-c2ccccc2)o1	1.21% (inactive)
Brc1ccccc1/C=N/Nc1nc2ccccc2o1	-0.38% (inactive)
Brc1cc(/C=N/n2cnnc2)oc1Br	13.5% (inactive)
CCOC(=O)c1c(-c2ccccc2)oc2cc(Br)c(O)c(C=O)c12	28.4% (active)
O=[N+]([O-])c1cccc(S(=O)(=O)NCc2ccccn2)c1	-8.77% (inactive)
O=C(NNC(=O)c1ccco1)Nc1ccccc1	48.6% (active)
CCOC(=O)N1CCN(C(=O)c2ccc3c(=O)n(CCc4ccc(OC)c(OC)c4)c(=O)[nH]c3c2)CC1	4.45% (inactive)
CSc1nc2ccccc2c(=O)n1Cc1ccc(F)cc1	4.37% (inactive)
Cc1ccc(C(=O)NC(=S)NCCN2CCOCC2)cc1	-7.16% (inactive)
Cc1cccc(N2CCN(C(=O)CCS(=O)(=O)c3ccc4c(c3)NC(=O)C(C)S4)CC2)c1C (configuration not stated)	-6.34% (inactive)
Cc1ccc(-c2noc(CC(c3ccccc3)c3ccccc3)n2)cc1	34.4% (active)
Oc1ccc(/C=N/Nc2nc(-c3ccccc3F)nc3ccccc23)c(O)c1	18% (inactive)
O=C(CSc1ccc(/C=N/NC(=O)c2cccc(F)c2)o1)Nc1ccccc1	6.13% (inactive)

Structure (SMILES)	inhibition
Oc1c(Cl)cc(Cl)cc1/C=N/c1ncn[nH]1	45.4% (active)
CC(=O)N/N=C/c1cc2c(cc1[N+](=O)[O-])OCO2	6.95% (inactive)
N#Cc1cccc(CN2CCC(=O)N([C@H](CO)c3ccccc3)CC2)c1	-11.8% (inactive)
Cc1nc(Cl)cc(N/N=C/c2ccccc2)n1	1.31% (inactive)
O=C1CCCCN1CCCC(=O)N1CCCC(Nc2ccc(F)cc2)C1 (configuration not stated)	33.9% (active)
CC(C)(C)c1ccc(C(CC(=O)O)NS(=O)(=O)Cc2ccccc2)cc1 (configuration not stated)	-3.96% (inactive)
O=C(N/N=C/c1ccc(OC(=O)c2ccccc2Cl)cc1)c1ccc(O)cc1	8.47% (inactive)
COc1ccc(-c2cn(-c3ccc(OC)cc3)c(=S)[nH]2)cc1	24.3% (inactive)
Cc1ccc(C)c(NC(=O)CCC(=O)N/N=C2/CC(=O)CC(C)(C)C2)c1	-1.68% (inactive)
CC(=O)c1cnc(Nc2nc(C)c3cc(C)ccc3n2)nc1C	1.6% (inactive)
Cc1nnc(SCC(=O)NC2CCCC2)s1	5.86% (inactive)
S=c1[nH]nc(COc2ccccc2)n1-c1ccccc1	19.1% (inactive)
Nc1c(C(=O)c2cccs2)sc2nsc(SCCN3CCCCC3)c12	28.8% (active)
CC(=O)Nc1cccc(C(=O)Nc2nc(C)cs2)c1	-10.2% (inactive)
O=C(NNC(=O)c1ccc(Cl)cc1Cl)c1cccs1	-2.06% (inactive)
CCCCN(CCCC)CCNC(=O)CN1C(=O)COc2ccc(S(=O)(=O)N3CCOCC3)cc21	7.53% (inactive)
O=C(COc1ccccc1Cl)Nn1cnnc1	31% (active)
Cc1ccnc(N2CCCC(C(=O)NC3CC3)C2)n1 (configuration not stated)	0.97% (inactive)
Cc1ccc(Cl)cc1-c1ccc(/C=N/n2cnnc2)o1	32.8% (active)
Cc1cc(C)nc(N/N=C/c2c(C)oc3ccccc23)n1	-6.94% (inactive)
Cc1nc2ccccc2c(=O)n1Cc1ccc([N+](=O)[O-])cc1	-5.86% (inactive)
COc1cc(SC#N)ccc1N=Cc1c(C)[nH]n(-c2ccc(C)cc2)c1=O	-5.1% (inactive)
CS(=O)(=O)N(CC(=O)N1CCCCCC1)c1cccc(Cl)c1Cl	-10.9% (inactive)

Structure (SMILES)	inhibition
COc1ccc2c(c1)C(C)=CC(C)(C)N2C(=O)Nc1ccccc1	34.2% (active)
COc1cc(/C=N/NC(=O)Cc2ccccc2)cc(OC)c1OC	0.54% (inactive)
O=C(Nc1ccccc1)Nc1nc2ccccc2s1	-14.5% (inactive)
Cc1ccsc1C(=O)N[C@@H](C)c1nnc2ccccn12	-8.31% (inactive)
CC(=O)Nc1cccc(C(=O)OCN2C(=O)c3ccccc3C2=O)c1	1.1% (inactive)
Cc1ccc(S(=O)(=O)CC(=O)NC(C)c2ccccc2)cc1 (configuration not stated)	-6.39% (inactive)
Cc1cc(OCc2cc(C(=O)NCc3cc(C(C)C)no3)no2)cc(C)c1Cl	-17.4% (inactive)
CCC(C)NC(=O)C1c2ccccc2Oc2ccccc21 (configuration not stated)	-7.47% (inactive)
Cc1cccc(NC(=O)N2CCCCCC2)c1C	-13.5% (inactive)
Cc1ccc(CN(Cc2cccnc2)C(=S)Nc2cccc(Cl)c2C)cc1	-8.48% (inactive)
CCOC(=O)c1c(-c2ccccc2)oc2ccc(OCC(N)=O)cc12	4.97% (inactive)
O=CN1CCN(C(=O)c2ccc(Br)o2)CC1	-0.01% (inactive)
COc1ccc(NC(=O)C2CCN(S(=O)(=O)c3ccc4[nH]c(=O)oc4c3)CC2)c(OC)c1	2.9% (inactive)
CCCCN1C(=O)C(C)=C(C)C1OCCc1ccc(OC)c(OC)c1 (configuration not stated)	-8.94% (inactive)
COc1ccc(CCNC(=O)CCNS(=O)(=O)c2cc(Br)cnc2N)cc1OC	-9.76% (inactive)
O=C(Nc1ccccc1)Nc1ccc(C(F)(F)F)cn1	-2.42% (inactive)
O=C(Nc1cccc([N+](=O)[O-])c1)Nn1cnnc1	77.4% (active)
Cc1ccc(-n2c(C)cc(/C=C(\C#N)C(=O)NCC3CCCO3)c2C)cc1 (configuration not stated)	-10.2% (inactive)
CCCC(C)NC(=O)C1CCN(C(=O)C2CC(=O)N(c3ccc(C)cc3)C2)CC1 (configuration not stated)	-1.18% (inactive)
O=C(CSc1nc(Nc2ccccc2)nc(N2CCOCC2)n1)Nc1cc(Cl)ccc1O	3.26% (inactive)
Cc1ccc(Cn2c(SCC(=O)N/N=C/c3ccccc3OCC(=O)O)nc3ccccc32)cc1	5.43% (inactive)
CCOC(=O)[C@H]1[C@H]2COc3cc(OC)ccc3[C@@H]2N2C(=O)N(c3ccc(Br)cc3)C(=O)[C@@]12C	8.12% (inactive)
COc1ccc(NS(=O)(=O)c2cc(C(=O)Nc3ccccc3C(=O)O)ccc2C)cc1	1.9% (inactive)
